Screening results deposited in PubChem BioAssay by National Center for Advancing Translational Sciences (NCATS).
Vaccinia mCherry = qHTS for Stage-Specific Inhibitors of Vaccinia Orthopoxvirus: mCherry Reporter Primary qHTS | Vaccinia virus mCherry reporter infection, fluorescence | Potency, µM (series often up to 36.5 µM), for inactives: at the top dose activity change, negative = inhibition, usual class: inhibitors | 310,000 compounds, 0.63% hits | AID 720579, 2013; calls by dose curve; tested in A549 cells; also: potency is read from the fitted curve at half-maximal effect; nearly all actives have a fitted effect of over 35% in size
Vaccinia Venus = qHTS for Stage-Specific Inhibitors of Vaccinia Orthopoxvirus: Venus Reporter Primary qHTS; Vaccinia virus Venus reporter expression, fluorescence; Potency, µM (top dose mostly 36.5 µM), without a hit: top-dose activity change, negative = inhibition, actives largely listed as inhibitors; 330,000 compounds, 0.46% hits; calls by dose curve; tested in A549 cells; also: potency is read from the fitted curve at half-maximal effect; nearly all actives have a fitted effect of over 30% in size
FMDV inh = High Throughput Screening for Foot and Mouth Disease Virus Antivirals. 410,000 compounds, 1.2% hits. Potency, µM (top dose mostly 57.9 µM), for the others: at the top dose activity change, negative = inhibition, most hits filed as inhibitors. FMDV antiviral cell-based qHTS; calls by dose curve; tested in HEK293T cells; also: read-out not given here; potency is read from the fitted curve at half-maximal effect; nearly all actives have a fitted effect of over 45% in size
HCMV inh = qHTS Assay for inhibitors of the human cytomegalovirus (HCMV). HFF cells, HCMV-luciferase reporter, 72 h; hits give low values. activity change, negative = inhibition, % at 57.5 µM. 410,000 compounds, 4.5% hits. AID 1259415, 2018; in the data active = activity change below about -60%; inconclusive = no clear call, values can overlap the other calls; inactive = above about -39%
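Cell-based, HFFs, 1000 cells/well, 16 h 37C; cpds in DMSO + HCMV-luc, MOI 1 PFU/cell; 72 h 37C; OneGlo luminescence after 5 min RT; norm. to buffer vs Salinomycin 10uM.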
Marburg entry inh = qHTS for inhibitors of binding or entry into cells for Marburg Virus | Potency, µM (series often up to 37.8 µM), without a hit: top-dose activity change, negative = inhibition, most hits filed as inhibitors | 300,000 compounds, 1.8% hits | Marburg virus pseudotyped entry inhibition, cell reporter; calls by dose curve; tested in HEK293 cells; also: potency is read from the fitted curve at half-maximal effect
LASV entry inh = qHTS for Inhibitors of binding or entry into cells for Lassa Virus; AID 540256, 2011; 300,000 compounds, 1.2% hits; Lassa virus pseudotype entry inhibition, cell reporter; Potency, µM (top dose mostly 37.9 µM), without a hit: at the highest dose activity change, negative = inhibition, usual class: inhibitors; calls by dose curve; tested in HEK293 cells; also: potency is read from the fitted curve at half-maximal effect; nearly all actives have a fitted effect of over 50% in size
The depositor's hits bear a star; i = inactive; ? = inconclusive; · = no result given; ! = not confirmed by another sample; [ ] = remark or other dose. Shown are actives, neighbours in structure and some others; about 6.5% of the full set was active somewhere. % is scaled to controls: 0 for no effect and ±100 for the full control effect.

SMILES | Vaccinia mCherry | Vaccinia Venus | FMDV inh | HCMV inh | Marburg entry inh | LASV entry inh
O=c1cc(-c2ccccc2)oc2cc(O)c(O)cc12 | i | -7.1% | 12.3% | · | · | ·
COc1ccc(/C=C/C(=O)Nc2ccc(C)c(S(=O)(=O)N3CCOCC3)c2)cc1 | ? | ? | ? | -95.1* | · | ·
COc1cc(Cl)c(NS(=O)(=O)c2ccc3c(c2)CC(C)N3C(=O)C2CCC2)c(OC)c1 (stereo unspecified) | -17.9%[7.34 µM] | -20.1%[7.34 µM] | ? | -86.3* | · | ?
CC(=O)C1=C(O)C2(C)c3c(O)c(C)c(O)c(C(C)=O)c3OC2CC1=O (stereo unspecified) | ? | ? | 10µM* | ? | · | ·
CCN(CC(=O)Nc1cccc(OC)c1)c1ncnc2sc(C)c(C)c12 | -17.0% | -21.7% | 20µM* | -73.8* | ? | -25.7%
CC(=O)Nc1sc2c(c1-c1nc3ccccc3s1)CN(C(C)C)CC2 | · | · | -27.4% | -97.3* | · | ·
CC(NCC(O)COc1ccc2ccccc2c1)c1ccccc1 (stereo unspecified) | ? | -13.7% | -20.2% | -84.1* | ? | 1.4%
CNc1nc(NCc2ccco2)c2ccccc2n1 | -17.1% | ? | · | · | · | ·
Cc1nonc1C(=O)N/N=C/c1ccncc1 | i | -6.6% | 0.0% | 14.0 | · | ·
Cc1c(C(=O)N(C)Cc2ccccc2)oc2c(Cl)cccc12 | -18.2% | 8.8% | 8.0% | 31.6 | -15.1%[46.1 µM] | -10.9%[46.1 µM]
CN(C)CC/C=C1\c2ccc(F)cc2Sc2cc(F)c(Cl)cc21 | · | · | ? | -108.0* | · | ·
COc1ccc2c(c1OC)CN1CCc3cc4c(cc3[C@H]1C2)OCO4 | ? | -3.6% | ? | · | · | ·
Cc1ccc(NS(=O)(=O)c2ccc(-n3cccn3)cc2)cc1Cl | ? | -8.7% | 33.6% | -33.1 | · | 10.8%[46.1 µM]
Cc1cccnc1N=O | · | · | · | 21.5 | · | ·
O=C(CN1C(=O)/C(=C/c2ccc(Cl)cc2)SC1=S)NC1C=CS(=O)(=O)C1 (stereo unspecified) | · | · | 0.0% | -30.6 | · | ·
Cc1ccc(S(=O)(=O)ON2C(=O)c3ccccc3C2=O)c(C)c1 | -9.2% | -0.3% | ? | -70.6* | ? | ?
C=CCC[C@H](Cc1ccc(F)cc1)C(=O)O[C@H](CNC(=O)[C@@H](CC=C)CC(=O)N(CCO)Cc1ccccc1)c1ccccc1 | 2.0% | -18.1% | 39.8µM* | 4.5 | · | ·
O=C(Nc1ccc(Cl)cc1)OCC12COCN1COC2 | · | · | · | 5.0 | · | ·
COc1cc(CN2CCc3ccccc3C2)cc([N+](=O)[O-])c1O | · | · | -4.3% | 4.9 | · | ·
COc1ccc(C(=O)Oc2ccc3c(c2)OCO3)cc1OC | · | · | 40.5% | -5.3 | ? | 25.5%
COc1cc(Cl)c(C)cc1NC(=O)c1cnc2c(-c3cccc(C)c3)c(C)nn2c1C | -9.0% | -6.6% | -5.4% | -2.4 | · | -6.2%[46.1 µM]
S=C(NCCSCc1ccc(Cl)cc1)Nc1ccccc1 | -28.9% | -26.2% | 40.8% | -68.0* | 11.8% | ?
COc1cccc2sc(Nc3nnc(-c4cccs4)o3)nc12 | ? | ? | 4.6% | -86.2* | ? | ?
COc1cccc(/C=N/Nc2nc3ccccc3[nH]2)c1O | · | · | 19.0% | -99.2* | · | ·
CCN1CCN(c2ncnc3c2sc(=S)n3-c2ccccc2)CC1 | 4.2% | -5.6% | -22.7% | -13.9 | 1.2% | -0.3%
SMILES | Vaccinia mCherry | Vaccinia Venus | FMDV inh | HCMV inh | Marburg entry inh | LASV entry inh
COc1cccc(NC(=O)c2nn(-c3ccc(C)cc3)c(=O)n(C)c2=O)c1 | -5.4% | -5.5% | -15.2% | -0.3 | · | 4.7%[46.1 µM]
O=C1c2ccccc2C(=O)c2c(O)ccc(O)c21 | · | · | -19.7% | · | · | ·
Cc1c(OCC(=O)NCCCN2CCCC2=O)ccc2c3c(c(=O)oc12)CCC3 | · | · | -6.8% | ? | · | ·
CC(C)C(NS(C)(=O)=O)c1nnc2n1CCN(Cc1ccc3cccnc3c1)CC2 (stereo unspecified) | -5.5% | -0.6% | 8.8% | · | · | ·
S=C(NC1CC1)NC1CCCc2ccccc21 (stereo unspecified) | · | · | -3.5% | -61.6* | 21.1% | 4.6%
Cc1ccc(Nc2c3c(nc4nncn24)CCC3)cc1C | -30.5% | -13.4% | -27.2% | -88.1* | 4.8%[46.1 µM] | -10.3%[46.1 µM]
Cc1cccn2cc(COc3ccc(-c4ccccc4)cc3)nc12 | ? | -10.9% | 4.6% | -90.4* | ? | ?
Cc1ccc(S(=O)(=O)N(CC(=O)Nc2c(C)cccc2C)c2cccc(Cl)c2)cc1 | -16.2% | -15.5% | -14.5% | ? | ? | -10.9%[46.1 µM]
Cc1ccc(S(=O)(=O)/N=C(\CCl)N2CCOCC2)cc1 | ? | ? | 25.1µM* | 21.7 | ? | ?
COc1ccc(-n2cc(C(=O)N(C)c3cc(C)ccc3OC)c3ccccc3c2=O)cc1 | -3.2% | -16.0% | -5.7% | -84.9* | · | 21.9%[46.1 µM]
COc1cc(OC)c(N(C)C(=O)Cn2ncc3c(=O)oc4ccccc4c32)cc1Cl | -3.8% | 3.2% | -3.8% | 4.1 | 5.4%[46.1 µM] | ?
Cc1cc(C)c(OCC(=O)N(Cc2ccco2)Cc2ccco2)c(C)c1 | 0.9% | -6.4% | -15.8% | -20.2 | -12.8%[46.1 µM] | 1.3%[46.1 µM]
CCc1cccc(CC)c1N(COC)C(=O)Cn1c(C)nc2ccccc21 | -10.2% | -16.0% | 10µM* | -64.6* | · | -18.2%[46.1 µM]
CC1CCc2cc(F)cc3c(=O)c(C(=O)O)cn1c23 (stereo unspecified) | -9.4% | -6.6% | -11.8% | -71.0* | 2.9% | 10.1%
O=C(c1cc(-c2ccc(Cl)cc2Cl)on1)N1CCCC1 | 34.1% | 1.9% | -42.5% | -20.5 | ? | 3.55µM*
Cc1ccc(S(=O)(=O)OC[C@@H]2CN3[C@H](c4ccc(Br)cc4)[C@H](C)CC[C@H]3C(=O)O2)cc1 | · | · | · | · | -12.2%[14.2 µM] | ·
COc1ccc(C2C(C(=O)Nc3ccccn3)=C(C)Nc3ncnn32)c(OC)c1 (stereo unspecified) | -1.6% | -1.8% | -22.0% | -64.1* | 2.6% | ·
COc1cc(C)c(NC(=O)CN(C)C)cc1Nc1nc(Nc2cccc(F)c2C(N)=O)c2cc[nH]c2n1 | · | · | · | · | · | 2.5µM*
CCOC(=O)CSc1nc2ccccc2c(=O)n1CC | -16.4% | -6.7% | -4.3% | -10.2 | 1.4% | 0.7%
